# Assay results from ChEMBL document CHEMBL1857833, “Screening and optimization of specific chemical series against human African Trypanosomiasis (HAT)”.
# Out of some 4,400 compounds screened, about 390 (8.9%) showed an effect of 50% or more. This excerpt belongs to a sample that is enriched for strong results.
# Test system: Trypanosoma brucei
# Test: DNDI: Inhibition of Human African Trypanosomiasis, SBRI 427, in vitro at 2 ug.mL-1
# Type: functional
row,Structure (SMILES),% inhibition
1,CC1CCCCC1NCc1coc(-c2ccccc2Br)n1 (stereo not drawn),11%
2,CC(C)CN/C(=N\O)c1ccc(Oc2ccc3oc4ccccc4c3c2)nc1,11%
3,CCC(CC)CNCc1coc(-c2ccccc2Br)n1,1%
4,O/N=C(/c1ccnc(Oc2cccc3c2CCCC3)c1)N1CCN(c2ccccc2)CC1,22%
5,COc1ccc(-c2nc(CNCCc3ccccc3OC)co2)cc1,-4%
6,Cc1cc(C)cc(Oc2ccc(/C(=N/O)NCC3CCCO3)cn2)c1 (stereo not drawn),-3%
7,CC(C)(C)c1ccc(-c2nc(CNC3CCN(Cc4ccccc4)C3)co2)cc1 (stereo not drawn),55%
8,Fc1ccc(N2CCN(Cc3coc(-c4ccccc4Br)n3)CC2)cc1,-6%
9,CCCCC(CC)CNCc1coc(-c2ccccc2Br)n1 (stereo not drawn),8%
10,CC(C)N/C(=N\O)c1cccnc1OCC(C)(C)C,100%
11,CCC(C)(C)N/C(=N\O)c1ccc(C)nc1Oc1cc(C)cc(C)c1,24%
12,CC1CCCN1/C(=N\O)c1ccc(Oc2ccc3oc4ccccc4c3c2)nc1 (stereo not drawn),-6%
13,CCOc1ccc(-c2nc(CNC3CCN(Cc4ccccc4)C3)co2)cc1 (stereo not drawn),6%
14,Cc1ccc(Oc2ccc(/C(=N/O)NC3CC3)cn2)c(C)c1,26%
15,CCN(CCN(C)C)Cc1coc(-c2ccc(C(C)(C)C)cc2)n1,99%
16,CCOc1ccc(Oc2cc(/C(=N/O)N3Cc4ccccc4C3)ccn2)cc1,3%
17,COCC(C)NCc1coc(-c2ccc(Cl)cc2Cl)n1 (stereo not drawn),2%
18,Cc1cc(Oc2ccc(/C(=N/O)N3CCCC3C)cn2)cc(C(C)C)c1 (stereo not drawn),93%
19,COc1cccc(CN/C(=N\O)c2ccnc(Oc3cc(Cl)ccc3Cl)c2)c1,11%
20,COc1ccc(CN/C(=N\O)c2cccnc2OCc2ccccc2)cc1,10%

row,Structure (SMILES),% inhibition
1,CCC(CC)N/C(=N\O)c1ccc(Oc2cc(Cl)ccc2Cl)nc1,84%
2,COc1ccc(Oc2cc(/C(=N/O)N3C(C)CCCC3C)ccn2)cc1 (stereo not drawn),10%
3,CCCN(Cc1coc(-c2cccc(F)c2)n1)C(C)CC (stereo not drawn),-4%
4,CCCN/C(=N\O)c1ccc(C)nc1Oc1ccc(SC)c(C)c1,11%
5,O/N=C(/c1cccnc1Oc1ccc(F)cc1Cl)N1CCCC1,13%
6,COc1ccc(Oc2cc(/C(=N/O)NCc3ccncc3)ccn2)cc1,9%
7,O/N=C(\Nc1ccccc1)c1cccnc1Oc1ccccc1F,2%
8,c1ccc(-c2cn(Cc3coc(-c4cccc5ccccc45)n3)cn2)cc1,-1%
9,COCCN(CCOC)Cc1coc(-c2ccc(C)cc2)n1,28%
10,C#CCN(C)Cc1coc(-c2ccc(Br)cc2)n1,4%
11,CCOc1cccc(-c2nc(Cn3cc(C)nc3CC)co2)c1,7%
12,O/N=C(\NC1CCC1)c1ccc(Oc2c(F)c(F)cc(F)c2F)nc1,100%
13,COc1ccc(Oc2ncccc2/C(=N/O)NCC2CCCO2)cc1 (stereo not drawn),-15%
14,Fc1cccc(-c2nc(CN3CCC4CCCCC4C3)co2)c1 (stereo not drawn),0%
15,CC1CC(N/C(=N\O)c2cccnc2Oc2ccccc2OC(C)C)CC(C)(C)C1 (stereo not drawn),99%
16,O/N=C(/c1cccnc1Oc1ccc(F)c(Cl)c1)N1CCN(c2ccc(F)cc2)CC1,-10%
17,CCCN(CC1CC1)/C(=N\O)c1ccc(C)nc1Oc1ccc(OC)cc1,30%
18,Cc1cc(C)cc(Oc2ccc(/C(=N/O)NC3CCCC3)cn2)c1,98%
19,COC(=O)C1CCN(/C(=N\O)c2cccnc2Oc2cccc3ccccc23)CC1,9%
20,Clc1ccccc1-c1nc(CNCCc2ccccc2)co1,-15%

row,Structure (SMILES),% inhibition
1,COCCN(Cc1coc(-c2cccc3ccccc23)n1)C(C)C,6%
2,O/N=C(\NC1CCCCC1)c1ccc(Oc2c(F)c(F)cc(F)c2F)nc1,100%
3,CCC(CC)N/C(=N\O)c1cccnc1Oc1ccccc1SC,99%
4,CCOc1ccc(-c2nc(CNC3C[C@H]4C[C@@H]([C@@H]3C)C4(C)C)co2)cc1 (stereo partly drawn),-5%
5,O/N=C(\NCc1cccnc1)c1ccc(Oc2ccc3oc4ccccc4c3c2)nc1,84%
6,C=CCc1ccc(Oc2cc(/C(=N/O)NCc3ccc(OC)cc3)ccn2)c(OC)c1,88%
7,O/N=C(\NCC1CCCCC1)c1ccnc(Oc2ccc(F)c(Cl)c2)c1,5%
8,CC(CNCc1coc(-c2cccc3ccccc23)n1)c1ccccc1 (stereo not drawn),8%
9,COc1cccc(-c2nc(Cn3ccnc3C=O)co2)c1,84%
10,CCOc1ccc(Oc2cc(/C(=N/O)NCC(C)(C)C)ccn2)cc1,43%
11,COc1ccc(Oc2nc(C)ccc2/C(=N/O)NCc2cc(F)ccc2F)cc1,15%
12,CC(C)CN/C(=N\O)c1cccnc1Oc1ccccc1,17%
13,CCOc1ccccc1-c1nc(CN(C)Cc2cccc3ccccc23)co1,15%
14,CCOc1ccc(Oc2cc(/C(=N/O)NC3CC(C)CC(C)(C)C3)ccn2)cc1 (stereo not drawn),29%
15,CCOC(=O)C1CCCN(Cc2coc(-c3cc(OC)c(OC)c(OC)c3)n2)C1 (stereo not drawn),-16%
16,Brc1ccccc1-c1nc(CNCCCn2ccnc2)co1,2%
17,CCOc1ccccc1-c1nc(CN(CC)C2CCN(Cc3ccccc3)C2)co1 (stereo not drawn),-5%
18,COc1ccc(-c2nc(CN(C)Cc3cccc4ccccc34)co2)cc1,-11%
